Our source for the activation factor values is PubChem BioAssay AID1016 (Sanford-Burnham Center for Chemical Genomics, 2008).

Among all 200,000 compounds or so, about 330 (0.17%) were called active. The full list was thinned out, with actives kept by preference. Unmarked numbers belong to inactive results.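 The calls were made as follows: active = activation factor of 2 or more at 20 µM, a signal rise over negative controls twice the positive control's; inactive = the rest.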

The test deals with alkaline phosphatase, intestinal [Bos taurus]. As to the kind of experiment: bovine intestinal alkaline phosphatase activators, primary screen, biochemical, bovine IAP, CDP-star luminescence (AID 1016). To be noted: purified bovine IAP, 30 min, at 20 µM, stronger effect = higher value.
`Cc1cc(C)cc(NC(=S)NC2CC3CCCC(C2)N3Cc2cccs2)c1` (stereo not given): the activation factor is 3 (active).
In the case of `CCOC(=O)C1SC2(C(F)(F)C(F)F)CC1(O)c1c(c(OC)c3occc3c1OC)O2` (stereo not given) it was 0.9.
`CN(C)CC1CCCCC1OC(=O)c1ccc(Cl)c(Cl)c1` (stereo not given): the activation factor was 1.
In the case of `CN(C)C(=O)Oc1ccc(OCc2cccc[n+]2C)cc1` it was 1; in that of `COP(=O)(OC)C(NC(=O)c1ccc(C)cc1)C(Cl)(Cl)Cl` (stereo not given), 0.8.
